Measured values published in the supplement of paper PMC10498489.
The whole screen tested about 2,300 compounds, of which about 330 (14%) showed activity. Only a sample is shown. Unmarked numbers belong to inactive results.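 How the source made its calls: active = median modified Z-score above 1.96; inactive = 1.96 or below.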

tested on: HepG2 Srxn1-GFP reporter cells (+30 nM CDDO-Me); assay: Srxn1-GFP intensity median modified Z-score relative to plate median; higher = stronger NRF2 / oxidative stress reporter activation, active = hit call of the paper; conditions: 10 µM; exposure time: 24h
Summary of the method: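 Each value is the replicate median of a per-plate modified Z-score for GFP intensity in HepG2 Srxn1-GFP BAC reporter cells. The cells (20,000 per well, 96-well plates, three replicate plates) received compound at 10 μM together with an NRF2 activator at 30 nM for 24 h, in ≤0.1% DMSO. Cytoplasmic GFP was quantified per cell from confocal images of formaldehyde-fixed, Hoechst-stained cells, leaving out images with fewer than 100 cells, and scaling used 1.4826 × median absolute deviation.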

Structure (SMILES)	Srxn1-GFP intensity median modified Z-score
C[C@]12CCC3[C@@H](CC[C@@]45OC4C(=O)C(C#N)C[C@]35C)[C@H]1CC[C@@H]2O (some centres not stated) [euspeclibcmpd687]	-0.339
CCC(C)[C@H]1O[C@]2(C=C[C@@H]1C)C[C@@H]1C[C@@H](C/C=C(\C)[C@@H](OC3C[C@H](OC)C(O[C@H]4C[C@H](OC)[C@@H](O)[C@H](C)O4)[C@H](C)O3)[C@@H](C)/C=C/C=C3\CO[C@@H]4[C@H](O)C(C)=CC(C(=O)O1)[C@]34O)O2 (some centres not stated) [euspeclibcmpd1285]	16.3 (active)
CC(C)(O)C(Cl)(Cl)Cl [euspeclibcmpd1104]	-0.138
C=C[C@H]1C[N@]2CC[C@H]1C[C@@H]2[C@@H](OC(=O)OCC)c1ccnc2ccc(OC)cc12 [euspeclibcmpd1022]	-0.0707
CC=C(C)C(=O)O[C@H]1CC[C@@]2(C)[C@@H]3CC[C@H]4[C@]5(O)C[C@H](O)[C@@]6(O)[C@@H](CN7C[C@@H](C)CC[C@H]7[C@@]6(C)O)[C@]5(O)C[C@@]42O[C@]13O [euspeclibcmpd1469]	0.0522
Nc1[nH]c(=O)n2c1C2 [euspeclibcmpd933]	0.164
CS(=N)(=O)CCC(N)C(=O)O (configuration not stated) [euspeclibcmpd1752]	-0.455
C[C@@H]1O[C@@H](O[C@H]2C[C@@H](O)[C@]3(CO)C4C(CC[C@]3(O)C2)[C@@]2(O)CCC(c3coc(O)c3)[C@@]2(C)C[C@H]4O)[C@H](O)[C@H](O)[C@H]1O (some centres not stated) [euspeclibcmpd1207]	-1.16
CC1OC(OC2C(O)CC(OC3C(O)CC(OC4CCC5(C)C(CCC6C5CCC5(C)C(c7coc(O)c7)C(O)CC65O)C4)OC3C)OC2C)CC(O)C1O (configuration not stated) [euspeclibcmpd1936]	2.78 (active)
CO[C@H]1[C@H](O)[C@@H](O[C@H]2CC[C@]3(C=O)C4CC[C@]5(C)C(c6coc(O)c6)CC[C@]5(O)C4CC[C@@H]3C2)O[C@@H](C)[C@@H]1O (some centres not stated) [euspeclibcmpd2165]	3.39 (active)
C[C@H]1O[C@@H](O[C@H]2[C@@H](O)C[C@H](O[C@H]3[C@@H](O)C[C@H](O[C@H]4CC[C@]5(C)C6CC[C@]7(C)C(c8coc(O)c8)CC[C@]7(O)C6CC[C@@H]5C4)O[C@@H]3C)O[C@@H]2C)C[C@H](O)[C@@H]1O (some centres not stated) [euspeclibcmpd95]	-1.81
CC1OC(OC2C=C3CCC4C(CCC5(C)C(c6ccc(=O)oc6)CCC45O)C3(C)CC2)C(O)C(O)C1O (configuration not stated) [euspeclibcmpd1931]	2.81 (active)
C[C@H]1O[C@@H](O[C@H]2[C@@H](O)C[C@H](O[C@H]3[C@@H](O)C[C@H](O[C@H]4CC[C@]5(C)C6C[C@@H](O)[C@]7(C)C(c8coc(O)c8)CC[C@]7(O)C6CC[C@@H]5C4)O[C@@H]3C)O[C@@H]2C)C[C@H](O)[C@@H]1O (some centres not stated) [euspeclibcmpd96]	-1.88
C[C@@H]1O[C@@H](O[C@H]2CC[C@]3(C=O)C4CC[C@]5(C)C(c6coc(O)c6)CC[C@]5(O)C4CC[C@]3(O)C2)[C@H](O)[C@H](O)[C@H]1O (some centres not stated) [euspeclibcmpd1374]	7.48 (active)
C[C@@]12C(c3coc(O)c3)CC[C@]1(O)C1CC[C@@H]3C[C@@H](O)CC[C@]3(C)C1C[C@H]2O (some centres not stated) [euspeclibcmpd2259]	-0.638
CNNC [euspeclibcmpd2278]	-0.486
O=C(O)CCC1NCC2CC1CN1CCCCC21 (configuration not stated) [euspeclibcmpd2022]	-0.148
O=C1CCCC2C3C[C@H](CN12)[C@@H]1CCCCN1C3 (some centres not stated) [euspeclibcmpd1695]	-0.101
CCC(=O)O[C@H]1CCC2C3CC=C4CC(=O)CC[C@]4(C)C3CC[C@@]21C (some centres not stated) [euspeclibcmpd7]	0.269

Structure (SMILES)	Srxn1-GFP intensity median modified Z-score
C[N+]1(C)C2CCC1CC(OC(=O)C(CO)c1ccccc1)C2 (configuration not stated) [euspeclibcmpd790]	-0.464
CN1CCCCC1c1ccc(-c2cccnc2)nc1 (configuration not stated) [euspeclibcmpd1697]	-0.301
C[N+]12CCC(CC1)C(OC(=O)C(O)(c1ccccc1)c1ccccc1)C2 (configuration not stated) [euspeclibcmpd67]	0.0285
O=P1(N(CCCl)CCCl)NCCCO1 (configuration not stated) [euspeclibcmpd2335]	-0.33
N=c1nc[nH][nH]1 [euspeclibcmpd1771]	-0.334
COc1ccc(C(=O)N2CCCC2=O)cc1 [euspeclibcmpd835]	1.03
NC(Cc1ccc(N(CCCl)CCCl)cc1)C(=O)O (configuration not stated) [euspeclibcmpd181]	0.947
COc1cc2c(cc1OC)-c1c(oc3c4c(ccc3c1=O)OC(C(C)C)C4)CO2 (configuration not stated) [euspeclibcmpd1802]	-0.169
COc1cc2c(cc1OC)C1C(=O)c3ccc4c(c3O[C@@H]1CO2)CC(C(C)C)O4 (some centres not stated) [euspeclibcmpd1349]	54.1 (active)
C=C(C)[C@H]1Cc2c(ccc3c2O[C@@H]2COc4cc(OC)c(OC)cc4C2C3=O)O1 (some centres not stated) [euspeclibcmpd1688]	63.1 (active)
C=C(C)C1Cc2c(ccc3c(=O)c4c(oc23)COc2cc(OC)c(OC)cc2-4)O1 (configuration not stated) [euspeclibcmpd1633]	0.389
COc1cc2c(cc1OC)C1C(=O)c3ccc4oc(C(C)C)cc4c3O[C@@H]1CO2 (some centres not stated) [euspeclibcmpd1384]	0.895
CCC1(c2ccc(N)cc2)CCC(=O)NC1=O (configuration not stated) [euspeclibcmpd20]	-0.169
C[C@]12CCC(=O)C=C1CCc1ccc(O)cc12 [euspeclibcmpd2145]	-0.0198
NC(=O)c1cc([N+](=O)[O-])cc([N+](=O)[O-])c1 [euspeclibcmpd211]	1.85
CC(=O)O[C@H]1CC[C@@]2(C)C(=CCC3C2CC[C@]2(C)C(=O)CCC32)C1 (some centres not stated) [euspeclibcmpd1015]	-0.448
CC1[C@H](C)OC(=O)CC(O)CC(O)CC(O)CCC(O)C(O)C[C@]2(O)CC(O)C(C(=O)O)C(CC(OC3O[C@H](C)[C@@H](O)[C@H](N)[C@@H]3O)/C=C/C=C/C=C/C=C/CC/C=C/C=C/[C@H](C)[C@H]1O)O2 (some centres not stated) [euspeclibcmpd218]	0.964
c1ccc2c(c1)OCC(C1=NCCN1)O2 (configuration not stated) [euspeclibcmpd1238]	0.16
COc1cccc([C@]2(O)CCCC[C@H]2CN(C)C)c1 [euspeclibcmpd765]	-0.221

Structure (SMILES)	Srxn1-GFP intensity median modified Z-score
NC(=O)C[S+]([O-])C(c1ccccc1)c1ccccc1 (configuration not stated) [euspeclibcmpd2299]	0.327
O=C1C=C2C=CC3C[C@@]2(O1)[C@H]1CCCCN31 [euspeclibcmpd1211]	9.38 (active)
CC1NCCc2cc(O)c(O)cc21 (configuration not stated) [euspeclibcmpd2171]	-0.549
CC[C@H]1C2CC3[C@@H]4N(C)c5ccccc5[C@]45C[C@@H](C2C5O)N3[C@@H]1O (some centres not stated) [euspeclibcmpd1044]	-0.296
Cc1[nH]c2ccccc2c1CN(C)C [euspeclibcmpd2173]	-0.24
CN1C2C[C@H](OC(=O)C(CO)c3ccccc3)C[C@H]1[C@H]1OC21 (some centres not stated) [euspeclibcmpd266]	-0.44
Cc1cccc(C)c1N=C1NCCCS1 [euspeclibcmpd416]	-0.674
C=C/C=C\CC1=C(C)C(OC(=O)C2[C@@H](C=C(C)C)C2(C)C)CC1=O (some centres not stated) [euspeclibcmpd1257]	2.3 (active)
CCOC(=O)C1C(C=C(C)C)C1(C)C (configuration not stated) [euspeclibcmpd1522]	0.0825
CC(C)=CC1C(C(=O)OCc2cccc(Oc3ccccc3)c2)C1(C)C (configuration not stated) [euspeclibcmpd1161]	-0.28
O=C(O)CCCc1ccc(N(CCCl)CCCl)cc1 [euspeclibcmpd51]	-0.412
C=C[C@H]1C[N@@]2CC[C@H]1C[C@H]2[C@H](O)c1ccnc2ccccc12 [euspeclibcmpd2388]	-0.0385
O=[N+]([O-])O[C@H]1CO[C@H]2[C@@H]1OC[C@H]2O[N+](=O)[O-] [euspeclibcmpd166]	-0.506
O=[N+]([O-])O[C@@H]1CO[C@H]2[C@@H]1OC[C@@H]2O [euspeclibcmpd605]	3.27 (active)
Cc1cc(OC(=O)N2CCCCC2)c(C(C)C)cc1[N+](C)(C)C [euspeclibcmpd1842]	0.636
COc1ccc(O)c(C(C)(C)C)c1 [euspeclibcmpd2212]	0.639
O=C1c2ccccc2-c2cccc3cccc1c23 [euspeclibcmpd1379]	0.148
C=C(C)c1cc2cc(C(C)=O)c(O)cc2o1 [euspeclibcmpd1716]	10.1 (active)
O=C(O)CCCO [euspeclibcmpd2162]	-0.552
